# In PubChem BioAssay (Tox21):
# Records with an inconclusive call do not appear. Unmarked numbers belong to inactive results. Unless noted, the call rests on the fitted dose curve.
# Target: Progesterone receptor (Homo sapiens) (UniProt P06401)
# Test: qHTS assay to identify small molecule agonists of the progesterone receptor (PR) signaling pathway (AID 1346784); further: nearly all actives have a fitted effect of over 30% in size
# Conditions: PR-UAS-bla HEK293T, beta-lactamase FRET ratio, 16 h; series mostly up to 92.4 µM; activation: at the top concentration
# How it was run: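 PR-UAS-bla HEK 293T cells carrying a UAS-driven beta-lactamase reporter were seeded in medium with 2% charcoal-stripped FBS, preincubated 6 hr at 37C, then exposed to compounds in DMSO for 16 hr; agonism was read by LiveBLAzer B/G FRET fluorescence.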
# On the % scale 0 is the no-effect control and ±100 the full control effect.
# Sequence of Progesterone receptor (Homo sapiens) (P06401 whole entry, looked up): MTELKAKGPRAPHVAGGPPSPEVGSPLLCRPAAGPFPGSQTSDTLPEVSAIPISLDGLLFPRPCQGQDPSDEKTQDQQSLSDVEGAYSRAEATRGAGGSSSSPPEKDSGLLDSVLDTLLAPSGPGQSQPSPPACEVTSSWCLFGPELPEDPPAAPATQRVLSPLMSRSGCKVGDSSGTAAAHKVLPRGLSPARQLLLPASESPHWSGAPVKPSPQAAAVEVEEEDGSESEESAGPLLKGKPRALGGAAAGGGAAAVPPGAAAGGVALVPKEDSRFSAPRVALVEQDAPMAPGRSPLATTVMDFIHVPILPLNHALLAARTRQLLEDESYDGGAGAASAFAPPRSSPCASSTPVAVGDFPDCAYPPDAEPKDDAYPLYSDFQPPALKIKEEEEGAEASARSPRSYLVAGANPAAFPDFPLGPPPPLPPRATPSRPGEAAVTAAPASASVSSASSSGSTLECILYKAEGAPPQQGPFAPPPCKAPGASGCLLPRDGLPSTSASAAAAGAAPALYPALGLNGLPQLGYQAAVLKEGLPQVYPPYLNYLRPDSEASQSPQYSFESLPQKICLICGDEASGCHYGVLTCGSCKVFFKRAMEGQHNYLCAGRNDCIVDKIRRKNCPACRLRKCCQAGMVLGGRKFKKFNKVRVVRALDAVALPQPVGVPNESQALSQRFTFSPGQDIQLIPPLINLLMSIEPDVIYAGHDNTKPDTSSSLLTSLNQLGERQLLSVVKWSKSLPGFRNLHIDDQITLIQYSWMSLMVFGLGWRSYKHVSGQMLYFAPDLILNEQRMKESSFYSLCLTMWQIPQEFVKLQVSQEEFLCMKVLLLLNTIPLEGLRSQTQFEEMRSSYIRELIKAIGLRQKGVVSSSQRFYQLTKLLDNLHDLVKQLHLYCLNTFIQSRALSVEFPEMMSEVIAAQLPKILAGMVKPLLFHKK
row,SMILES,activation
1,Cc1ccc(O)c(C(=O)c2ccccc2)c1,0.563%
2,C=CCN1CCc2nc(N)sc2CC1,-1.12% [at 42.5 µM]
3,CSC(=O)c1cccc2nnsc12,3.24%
4,COC(=O)c1cc(Cl)c(NC(C)=O)cc1OC,-2.81% [at 42.5 µM]
5,Cc1ccc2ccccc2n1,0.0513%
6,CCCOc1ccc(C(=O)OCCN(CC)CC)cc1N,-0.781% [at 42.5 µM]
7,C[n+]1ccccc1/C=N/O,-0.0589% [at 42.5 µM]
8,CCCCCCCCC1CO1 (stereo unspecified),-0.954%
9,O=C(c1ccccc1)c1cccc(O)c1,-0.268%
10,CC(C)C(C)C,-0.173%
11,CC1(C)CC(N)CC(C)(C)N1,0.4%
12,CCCC[O][Al]([O]CCCC)[O]CCCC,0.53%
13,O=C1CC2(CCCC2)CC(=O)N1CCNCC1COc2ccccc2O1 (stereo unspecified),2.03% [at 42.5 µM]
14,CC(C)OC(=O)C(C(=O)OC(C)C)=C1SC=CS1,0.0184% [at 42.5 µM]
15,CC(=O)OC/C=C(/C)CCC=C(C)C,-0.661%
16,CCCCCCCCCCCCCCCC/C=C/C1CC(=O)OC1=O (stereo unspecified),-0.0698% [at 42.5 µM]
17,CCCC(=O)OC,-1.22%
18,COC(=O)C(c1ccccc1Cl)N1CCc2sccc2C1 (stereo unspecified),0.237% [at 42.5 µM]
19,CCN(CC)CC(=O)Oc1ccc(NC(C)=O)cc1,-0.507% [at 42.5 µM]
20,Cc1cc(N)no1,-1.94%
21,CC(=O)Nc1ccc(OCCOCCOc2ccc(NC(C)=O)cc2)cc1,-1.37% [at 42.5 µM]
22,CC(C)(Sc1cc(C(C)(C)C)c(O)c(C(C)(C)C)c1)Sc1cc(C(C)(C)C)c(O)c(C(C)(C)C)c1,-1.32% [at 42.5 µM]
23,O=C1Nc2ccccc2C1=O,5.16%
24,CCCC(C)C(O)CC (stereo unspecified),0.144%
25,O=C(O)CCCCCCCCCC(=O)O,-0.533%
26,NC[C@H]1O[C@H](O[C@H]2[C@H](O)[C@@H](O[C@H]3O[C@H](CO)[C@@H](O)[C@H](N)[C@H]3O)[C@H](N)C[C@@H]2N)[C@H](N)[C@@H](O)[C@@H]1O,-1.56% [at 19 µM]
27,Cc1nnc(C(=O)NC(C)(C)c2nc(C(=O)NCc3ccc(F)cc3)c(O)c(=O)n2C)o1,-0.467% [at 42.5 µM]
28,CC12CCCC=C1C(=O)OC2=O (stereo unspecified),-0.165%
29,CCCCN1C(=O)c2ccccc2C1=O,0.436%

# Target: Progesterone receptor (Homo sapiens) (UniProt P06401)
# Test: qHTS assay to identify small molecule antagonists of the progesterone receptor (PR) signaling pathway (AID 1346795; active means well fitted inhibition curve with a large enough effect in the signal ratio in the repeat runs, not every such curve was filed as active; the % refers to the signal ratio)
# Conditions: PR-UAS-bla HEK293T, beta-lactamase FRET ratio, 16 h; series mostly up to 92.4 µM; activity change, negative = inhibition: at the top concentration
# How it was run: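 PR-UAS-bla HEK293T cells carrying a UAS-driven beta-lactamase reporter were plated in medium with 2% charcoal-stripped FBS and rested 6 hr at 37C. Compounds were added with 1 nM R5020 (final) for 16 hr, then FRET substrate loaded 2 hr at room temperature.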
row,SMILES,"activity change, negative = inhibition"
1,Cc1ccc(O)c(C(=O)c2ccccc2)c1,-25.8%
2,C=CCN1CCc2nc(N)sc2CC1,9.27% [at 42.5 µM]
3,COC(=O)c1cc(Cl)c(NC(C)=O)cc1OC,-18.7% [at 42.5 µM]
4,Cc1ccc2ccccc2n1,14.2%
5,CCCOc1ccc(C(=O)OCCN(CC)CC)cc1N,1.87% [at 42.5 µM]
6,O=c1c(O)c(O)c1=O,3.27%
7,CC(C)OCCO,12.3%
8,C[n+]1ccccc1/C=N/O,0.749% [at 42.5 µM]
9,CCCCCCCCC1CO1 (stereo unspecified),10.5%
10,CC(C)C(C)C,0.904%
11,CC1(C)CC(N)CC(C)(C)N1,15.8%
12,CCCC[O][Al]([O]CCCC)[O]CCCC,3.73%
13,N=C(N)N1CCc2ccccc2C1,5.13% [at 8.39 µM]
14,O=C1CC2(CCCC2)CC(=O)N1CCNCC1COc2ccccc2O1 (stereo unspecified),-8.41% [at 42.5 µM]
15,CC(=O)OC/C=C(/C)CCC=C(C)C,-0.182%
16,CCCC(=O)OC,12.9%
17,CCN(CC)CC(=O)Oc1ccc(NC(C)=O)cc1,8.05% [at 42.5 µM]
18,Cc1cc(N)no1,0.418%
19,CC(=O)Nc1ccc(OCCOCCOc2ccc(NC(C)=O)cc2)cc1,4.51% [at 42.5 µM]
20,CC(C)(Sc1cc(C(C)(C)C)c(O)c(C(C)(C)C)c1)Sc1cc(C(C)(C)C)c(O)c(C(C)(C)C)c1,1.95% [at 42.5 µM]
21,O=C1Nc2ccccc2C1=O,0.905%
22,CCCC(C)C(O)CC (stereo unspecified),14.6%
23,O=C(O)CCCCCCCCCC(=O)O,13.3%
24,NC[C@H]1O[C@H](O[C@H]2[C@H](O)[C@@H](O[C@H]3O[C@H](CO)[C@@H](O)[C@H](N)[C@H]3O)[C@H](N)C[C@@H]2N)[C@H](N)[C@@H](O)[C@@H]1O,11.8% [at 18.9 µM]
25,C=CCCCCCCCCCCCCCC,7.49% [at 18.9 µM]
26,CC12CCCC=C1C(=O)OC2=O (stereo unspecified),0.103%
27,CCCCN1C(=O)c2ccccc2C1=O,-0.519%
